# Source: PubChem (several laboratories)
# CRFBP-R2 agonist = agonists of human CRF-binding protein/CRF-R2 receptor complex | AID 588473 | HEK293 CRF-R2/CRF-BP, calcium dye fluorescence (FLIPR); percent of saturating CRF peptide response | 350,000 compounds, 0.46% hits | activation, % at 13.2 µM;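 active = activation of at least 50%, plus an integration ratio under a set limit after plate pattern correction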;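 also: plate controls were neutral control wells without compound for no effect and CRF at EC100 for full effect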
# V-ATPase pHluor = yeast V-ATPase proton transport regulation by pHLuorin; S. cerevisiae, pHLuorin cytosolic pH fluorescence; response, % at 10 µM; 350,000 compounds, 0.37% hits; in the data active = response mostly above about 7.3%, no sharp cut-off; inactive = mostly below about 5.4%; also: actives read high
# CRFBP-R2 block = CRF-BP/CRF-R2 complex antagonism. HEK293 CRF-R2/CRF-BP, CRF-induced calcium fluorescence. inhibition, % at 11.8 µM. 350,000 compounds, 0.59% hits;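 active = inhibition of the ligand-induced calcium signal above about 50% at the single tested concentration, limit read from the data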
# NTR1 ag = activates human neurotensin receptor 1 | P30989 | activation, % at 20 µM | 330,000 compounds, 0.17% hits | NTR1-U2OS beta-arrestin-GFP spot imaging, agonist mode | AID 493036;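 active = activation at or above 40% of the spot to cytoplasm intensity ratio, with at least 20 cells analyzed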;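 also: 0% = DMSO without peptide and 100% = 100 nM NTR1 peptide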
# Target sequence (P30989 whole entry, looked up): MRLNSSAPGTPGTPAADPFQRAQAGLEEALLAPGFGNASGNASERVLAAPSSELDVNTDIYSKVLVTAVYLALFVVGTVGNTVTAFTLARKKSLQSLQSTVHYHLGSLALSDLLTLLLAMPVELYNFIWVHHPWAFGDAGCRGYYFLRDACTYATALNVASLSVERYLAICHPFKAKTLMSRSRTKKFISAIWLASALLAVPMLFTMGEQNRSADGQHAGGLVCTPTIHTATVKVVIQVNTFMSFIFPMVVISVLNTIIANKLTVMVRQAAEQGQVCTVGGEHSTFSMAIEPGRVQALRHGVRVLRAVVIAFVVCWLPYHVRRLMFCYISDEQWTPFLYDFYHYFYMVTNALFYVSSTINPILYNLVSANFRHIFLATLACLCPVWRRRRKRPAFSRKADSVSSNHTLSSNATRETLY
# An asterisk follows results filed as active; · = not tested or not shown. Rows were chosen to be rich in hits. Some 1.5% of all compounds tested hit in one or more screens of this group.
SMILES,CRFBP-R2 agonist,V-ATPase pHluor,CRFBP-R2 block,NTR1 ag
COc1ccc([N+](=O)[O-])cc1NS(=O)(=O)c1ccc(C)cc1,-3,2,21,-1
Cc1cnc(NC(=O)CSc2ncc(-c3ccccc3)n2Cc2ccco2)s1,60*,5,-59,4
CCC(=O)Nc1ccc(C(=O)Cn2ncc(Cl)c(Cl)c2=O)cc1,1,11*,4,10
O=c1ccc2c([nH]1)CCCCCCCCCC2,-3,0,-7,1
COC(=O)CCC(=O)Nc1nccs1,9,-2,-23,-2
Cc1onc(-c2ccccc2)c1C(=O)NNC(=S)NC(=O)c1ccc(Br)cc1,150*,1,-39,·
COc1ccc(N2C(=O)c3cccc4c(N(C)CCO)ccc(c34)C2=O)cc1,77*,1,-57,3
COc1ccc(C)cc1S(=O)(=O)n1cnc2ccccc21,-3,-2,1,1
CCn1c(=O)c(C(=O)NCc2ccccc2Cl)c(O)c2ccccc21,6,-3,-22,4
COC(=O)/C=c1/s/c(=C(\C#N)C(=O)NCc2ccco2)n(-c2ccccc2)c1=O,7,-1,78*,-3
COC(=O)c1ccccc1-c1ccc(/C=N/NC(=O)c2cc3ccccc3o2)o1,0,0,8,6
CC1(C)CC(=O)C2=C(C1)OC(/N=C/N1CCCC1)=C(C#N)C2c1ccccc1 (stereo unspecified),2,-1,103*,0
O=C(Oc1cccccc1=O)c1ccccc1,-2,1,43,-1
O=c1cc(C(F)(F)F)[nH]c2c(C(F)(F)F)cccc12,54*,-1,33,-2
COc1ccc2cc(/C=C/C(=O)N3CCN(CC(=O)N4CCCCCC4)CC3)ccc2c1,1,-2,-4,1
CC(C)(C)OC(=O)N1CCCN(C(=O)Nc2cccc(Cl)c2)CC1,1,-2,113*,-1
O=C(CSc1nnc(NC(=O)C2CCC2)s1)Nc1ccccc1Br,-2,-1,-24,-1
CCCCNC(=O)CCn1c(=O)c2ccccc2n(Cc2ccccc2C)c1=O,-2,-3,65*,1
COc1cc2cc(CCCOC(=O)CCCC(=O)O)oc(=O)c2cc1OC,-1,-5,6,0
O=C(CSc1ccccc1)NC1CC1,-1,·,19,·
CCc1ccc(OCCOCC(O)CN(CCO)CCO)cc1 (stereo unspecified),-2,0,37,0
CCc1cccc(CC)c1NC(=O)COC(=O)CC1c2ccccc2CCN1S(=O)(=O)c1ccc(F)cc1 (stereo unspecified),0,2,15,-1
Cc1[nH]c2ccccc2c1C(=O)CSc1ccc(Cl)cc1,-2,3,-8,1
COc1cc(/C=C2/C(=O)ON=C2c2ccccc2)ccc1O,4,3,56*,14
CN1C(=O)C2(N=c3ccccc3=N2)c2ccccc21,0,2,68*,1
SMILES,CRFBP-R2 agonist,V-ATPase pHluor,CRFBP-R2 block,NTR1 ag
CC1SC(C)C(=O)N(CC(=O)Nc2ccc([N+](=O)[O-])cc2)C1=O (stereo unspecified),-1,-1,-4,3
COc1ccc(OC)c(NC(=O)c2[nH]c(C)c(C(C)=O)c2C)c1,-3,5,77*,3
CCOc1cc2c(cc1C=O)OC(C)C2 (stereo unspecified),-3,10,-10,0
COCCCn1c(N)c(-c2nc3ccccc3n2C)c2nc3ccccc3nc21,92*,0,-180,2
Cc1c(C(=O)Nc2ccccc2)cn2c(nc3ccccc32)c1C#N,0,-1,2,2
CCCCN1C(=O)C(=O)N(c2ccccc2)C1=S,-1,8.8*,25,3
COCCNC(=O)c1cc2c(=O)n3cccc(C)c3nc2n1C,-1,-5,13,1
CCOCCCNC(=O)c1ccc(/C=C2\Oc3ccccc3N(C)C2=O)cc1,-3,1,5,2
CC1CCN(C(=O)CSc2nc(C(C)C)nc3c2c(=O)n(C)c(=O)n3C)CC1,0,0,-3,6
Cc1cccc(NC(=O)c2ccc(N3C(=O)C4CCCCC4C3=O)cc2)c1C (stereo unspecified),-2,3,10,0
